According to publication PMC5540273 (PLoS ONE, 2017):
Values joined by “and” are separate entries in the source; they are usually repeats but may differ in a detail not shown here. Equal entries are not always repeated. Where two headings read alike, the source gives them in different places.

What was measured:
GRK4 = details: concentration: 1 μM, replicates: in singlicate, n = 1
GRK7 = details: concentration: 1 μM, replicates: in singlicate, n = 1
GSK3A = details: concentration: 1 μM, replicates: in singlicate, n = 1
GSK3B = details: concentration: 1 μM, replicates: in singlicate, n = 1
HASPIN = system: T1, HASPIN; details: concentration: 1 μM, replicates: in singlicate, n = 1
T1 construct: gene GSG2

HCK = details: concentration: 1 μM, replicates: in singlicate, n = 1
HIPK1 = details: concentration: 1 μM, replicates: in singlicate, n = 1
HIPK2 = details: concentration: 1 μM, replicates: in singlicate, n = 1
HIPK3 = details: concentration: 1 μM, replicates: in singlicate, n = 1
HIPK4 = details: concentration: 1 μM, replicates: in singlicate, n = 1
HPK1 = details: concentration: 1 μM, replicates: in singlicate, n = 1
HUNK = details: concentration: 1 μM, replicates: in singlicate, n = 1
ICK = details: concentration: 1 μM, replicates: in singlicate, n = 1
IGF1R = details: concentration: 1 μM, replicates: in singlicate, n = 1
IKK-alpha = system: T2, IKK-alpha; details: concentration: 1 μM, replicates: in singlicate, n = 1
T2 construct: gene CHUK

IKK-beta = system: T3, IKK-beta; details: concentration: 1 μM, replicates: in singlicate, n = 1
T3 construct: gene IKBKB

IKK-epsilon = system: T4, IKK-epsilon; details: concentration: 1 μM, replicates: in singlicate, n = 1
T4 construct: gene IKBKE

INSRR = details: concentration: 1 μM, replicates: in singlicate; n = 1
INSR = details: concentration: 1 μM, replicates: in singlicate, n = 1
IRAK1 = details: concentration: 1 μM, replicates: in singlicate, n = 1
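Note: KINOMEscan kinase panel screen.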

With `COc1ccc(CNC(=O)NC2CCN(c3ccnc(Nc4ccc(OC)cc4)n3)C2)cc1` (centres unmarked) [GSK1379727] the “%Inh” value (GRK4) was 4%, the “%Inh” value (GRK7) was 0% and the “%Inh” value (GSK3A) was 0%. The “%Inh” value (GSK3B) was 0%, the “%Inh” value (HASPIN) was 19% and the “%Inh” value (HCK) was 0%. For the same compound, the “%Inh” value (HIPK1) was 0%, the “%Inh” value (HIPK2) was 40% and the “%Inh” value (HIPK3) was 23%. The “%Inh” value (HIPK4) was 0%, the “%Inh” value (HPK1) was 38% and the “%Inh” value (HUNK) was 0%. For the same compound, the “%Inh” value (ICK) was 0%, the “%Inh” value (IGF1R) was 0% and the “%Inh” value (IKK-alpha) was 20%. The “%Inh” value (IKK-beta) was 10%, the “%Inh” value (IKK-epsilon) was 12% and the “%Inh” value (INSRR) was 0%. For the same compound, the “%Inh” value (INSR) was 0% and the “%Inh” value (IRAK1) was 28%.
With `O=C1Cc2cc(Nc3nc(NCc4cccc(S(=O)(=O)C(F)(F)F)c4)ncc3C(F)(F)F)ccc2N1` the “%Inh” value (GRK4) was 8%, the “%Inh” value (GRK7) was 0% and the “%Inh” value (GSK3A) was 47%. For the same compound, the “%Inh” value (GSK3B) was 0%, the “%Inh” value (HASPIN) was 8% and the “%Inh” value (HCK) was 21%. For the same compound, the “%Inh” value (HIPK1) was 0%, the “%Inh” value (HIPK2) was 7% and the “%Inh” value (HIPK3) was 0%. The “%Inh” value (HIPK4) was 0%, the “%Inh” value (HPK1) was 0% and the “%Inh” value (HUNK) was 8%. For the same compound, the “%Inh” value (ICK) was 0%, the “%Inh” value (IGF1R) was 0% and the “%Inh” value (IKK-alpha) was 20%. For the same compound, the “%Inh” value (IKK-beta) was 8%, the “%Inh” value (IKK-epsilon) was 0% and the “%Inh” value (INSRR) was 0%. The “%Inh” value (INSR) was 0% and the “%Inh” value (IRAK1) was 14%.
For `COc1ccc(Nc2nccc(N3CCC(NC(=O)Nc4cc(C)ccc4C)C3)n2)cc1` (centres unmarked) [GSK1379741], the “%Inh” value (GRK4) was 0%, the “%Inh” value (GRK7) was 0% and the “%Inh” value (GSK3A) was 0%. The “%Inh” value (GSK3B) was 18%, the “%Inh” value (HASPIN) was 0% and the “%Inh” value (HCK) was 0%. For the same compound, the “%Inh” value (HIPK1) was 0%, the “%Inh” value (HIPK2) was 0% and the “%Inh” value (HIPK3) was 16%. The “%Inh” value (HIPK4) was 0%, the “%Inh” value (HPK1) was 36% and the “%Inh” value (HUNK) was 0%. For the same compound, the “%Inh” value (ICK) was 13%, the “%Inh” value (IGF1R) was 0% and the “%Inh” value (IKK-alpha) was 0%. The “%Inh” value (IKK-beta) was 21%, the “%Inh” value (IKK-epsilon) was 0% and the “%Inh” value (INSRR) was 0%. For the same compound, the “%Inh” value (INSR) was 0% and the “%Inh” value (IRAK1) was 18%.
With `Cl.Cl.Cl.Fc1ccc(-c2ncn(C3CCNCC3)c2-c2ccnc(Nc3ccccc3)n2)cc1` [SB-238039] the “%Inh” value (GRK4; 1 µM) was 8% and 46%, the “%Inh” value (GRK7; 1 µM) was 0% and 37% and the “%Inh” value (GSK3A; 1 µM) was 57% and 10%. For the same compound, the “%Inh” value (GSK3B; 1 µM) was 47% and 17%, the “%Inh” value (HASPIN; 1 µM) was 58% and 0% and the “%Inh” value (HCK; 1 µM) was 65% and 34%. The “%Inh” value (HIPK1; 1 µM) was 29% and 64%, the “%Inh” value (HIPK2; 1 µM) was 31% and 30% and the “%Inh” value (HIPK3; 1 µM) was 8% and 0%. The “%Inh” value (HIPK4; 1 µM) was 17% and 0%, the “%Inh” value (HPK1; 1 µM) was 96.2% and 92.5% and the “%Inh” value (HUNK; 1 µM) was 61% and 0%. The “%Inh” value (ICK; 1 µM) was 0% and 34%, the “%Inh” value (IGF1R; 1 µM) was 37% and 0% and the “%Inh” value (IKK-alpha; 1 µM) was 34% and 0%. For the same compound, the “%Inh” value (IKK-beta; 1 µM) was 10% and 0%, the “%Inh” value (IKK-epsilon; 1 µM) was 0% and 3% and the “%Inh” value (INSRR) was 0%. The “%Inh” value (INSR) was 15% and the “%Inh” value (IRAK1; 1 µM) was 66% and 0%.
With `Cc1nnc(-c2ccc3occ(-c4ccc(C(C)O)cc4)c3c2)o1` (centres unmarked) the “%Inh” value (GRK4) was 1%, the “%Inh” value (GRK7) was 11% and the “%Inh” value (GSK3A) was 73%. The “%Inh” value (GSK3B) was 19%, the “%Inh” value (HASPIN) was 29% and the “%Inh” value (HCK) was 6%. The “%Inh” value (HIPK1) was 67%, the “%Inh” value (HIPK2) was 56% and the “%Inh” value (HIPK3) was 41%. For the same compound, the “%Inh” value (HIPK4) was 33%, the “%Inh” value (HPK1) was 0% and the “%Inh” value (HUNK) was 0%. For the same compound, the “%Inh” value (ICK) was 0%, the “%Inh” value (IGF1R) was 9% and the “%Inh” value (IKK-alpha) was 0%. For the same compound, the “%Inh” value (IKK-beta) was 2%, the “%Inh” value (IKK-epsilon) was 3% and the “%Inh” value (INSRR) was 6%. The “%Inh” value (INSR) was 11% and the “%Inh” value (IRAK1) was 31%.
With `NS(=O)(=O)c1cccc(-c2ccc3ncc(N4CCOCC4)nc3c2)c1` [GSK1535721] the “%Inh” value (GRK4) was 0%, the “%Inh” value (GRK7) was 0% and the “%Inh” value (GSK3A) was 19%. For the same compound, the “%Inh” value (GSK3B) was 0%, the “%Inh” value (HASPIN) was 36% and the “%Inh” value (HCK) was 0%. The “%Inh” value (HIPK1) was 10%, the “%Inh” value (HIPK2) was 0% and the “%Inh” value (HIPK3) was 1%. For the same compound, the “%Inh” value (HIPK4) was 0%, the “%Inh” value (HPK1) was 37% and the “%Inh” value (HUNK) was 0%. The “%Inh” value (ICK) was 0%, the “%Inh” value (IGF1R) was 2% and the “%Inh” value (IKK-alpha) was 0%. For the same compound, the “%Inh” value (IKK-beta) was 0%, the “%Inh” value (IKK-epsilon) was 34% and the “%Inh” value (INSRR) was 0%. The “%Inh” value (INSR) was 7% and the “%Inh” value (IRAK1) was 1%.
`Cl.Nc1ncnc2occ(-c3ccc(NC(=O)Nc4cc(C(F)(F)F)ccc4F)cc3)c12` [SB-707548] was tested, and the “%Inh” value (GRK4) was 0%, the “%Inh” value (GRK7) was 0% and the “%Inh” value (GSK3A) was 68%. The “%Inh” value (GSK3B) was 8%, the “%Inh” value (HASPIN) was 0% and the “%Inh” value (HCK) was 71%. For the same compound, the “%Inh” value (HIPK1) was 63%, the “%Inh” value (HIPK2) was 50% and the “%Inh” value (HIPK3) was 77%. For the same compound, the “%Inh” value (HIPK4) was 99.2%, the “%Inh” value (HPK1) was 85% and the “%Inh” value (HUNK) was 15%. The “%Inh” value (ICK) was 5%, the “%Inh” value (IGF1R) was 5% and the “%Inh” value (IKK-alpha) was 86%. The “%Inh” value (IKK-beta) was 35%, the “%Inh” value (IKK-epsilon) was 63% and the “%Inh” value (INSRR) was 0%. For the same compound, the “%Inh” value (INSR) was 23% and the “%Inh” value (IRAK1) was 35%.
For `Cc1cccc(-c2nc(Nc3ccc4ncsc4c3)c3ccccc3n2)n1` [GW867588], the “%Inh” value (GRK4) was 0%, the “%Inh” value (GRK7) was 7% and the “%Inh” value (GSK3A) was 3%. The “%Inh” value (GSK3B) was 5%, the “%Inh” value (HASPIN) was 16% and the “%Inh” value (HCK) was 24%. For the same compound, the “%Inh” value (HIPK1) was 0%, the “%Inh” value (HIPK2) was 11% and the “%Inh” value (HIPK3) was 0%. The “%Inh” value (HIPK4) was 6%, the “%Inh” value (HPK1) was 0% and the “%Inh” value (HUNK) was 45%. For the same compound, the “%Inh” value (ICK) was 17%, the “%Inh” value (IGF1R) was 0% and the “%Inh” value (IKK-alpha) was 15%. The “%Inh” value (IKK-beta) was 0%, the “%Inh” value (IKK-epsilon) was 4% and the “%Inh” value (INSRR) was 0%. The “%Inh” value (INSR) was 0% and the “%Inh” value (IRAK1) was 40%.
`NCCNS(=O)(=O)c1ccc(-c2ccnc3[nH]ccc23)cc1` [GSK977617] was tested, and the “%Inh” value (GRK4; 1 µM) was 69% and 37%, the “%Inh” value (GRK7; 1 µM) was 92.1% and 90.1% and the “%Inh” value (GSK3A) was 0%. The “%Inh” value (GSK3B; 1 µM) was 0% and 10%, the “%Inh” value (HASPIN; 1 µM) was 95.3% and 86% and the “%Inh” value (HCK) was 0%. The “%Inh” value (HIPK1; 1 µM) was 95.6% and 94.2%, the “%Inh” value (HIPK2; 1 µM) was 96% and 89% and the “%Inh” value (HIPK3; 1 µM) was 97.4% and 95.9%. The “%Inh” value (HIPK4; 1 µM) was 77% and 64%, the “%Inh” value (HPK1; 1 µM) was 59% and 44% and the “%Inh” value (HUNK) was 0%. The “%Inh” value (ICK; 1 µM) was 19% and 2%, the “%Inh” value (IGF1R; 1 µM) was 8% and 16% and the “%Inh” value (IKK-alpha; 1 µM) was 97.7% and 94.3%. For the same compound, the “%Inh” value (IKK-beta; 1 µM) was 99.4%, the “%Inh” value (IKK-epsilon; 1 µM) was 29% and 32% and the “%Inh” value (INSRR) was 2%. The “%Inh” value (INSR; 1 µM) was 18% and 4% and the “%Inh” value (IRAK1; 1 µM) was 81% and 65%.
For `Fc1ccc(-c2ncn(CCCN3CCOCC3)c2-c2cccnc2)cc1` [SB-211743], the “%Inh” value (GRK4) was 14%, the “%Inh” value (GRK7) was 0% and the “%Inh” value (GSK3A) was 24%. The “%Inh” value (GSK3B) was 20%, the “%Inh” value (HASPIN) was 41% and the “%Inh” value (HCK) was 34%. The “%Inh” value (HIPK1) was 38%, the “%Inh” value (HIPK2) was 0% and the “%Inh” value (HIPK3) was 18%. For the same compound, the “%Inh” value (HIPK4) was 4%, the “%Inh” value (HPK1) was 0% and the “%Inh” value (HUNK) was 44%. The “%Inh” value (ICK) was 0%, the “%Inh” value (IGF1R) was 0% and the “%Inh” value (IKK-alpha) was 0%. For the same compound, the “%Inh” value (IKK-beta) was 0%, the “%Inh” value (IKK-epsilon) was 6% and the “%Inh” value (INSRR) was 8%. The “%Inh” value (INSR) was 4% and the “%Inh” value (IRAK1) was 0%.
